The supplement of paper PMC10338343
± gives the standard deviation.

Assays:
[1] = test system: MILI (PIWIL2) piRISC loaded with L1MC piRNA (26 nt); assay: pre-steady-state target cleavage rate (min^-1); guide: L1MC piRNA 5'p-UAACUAAAUACUAUGCAAGCUGUAGG; higher = faster piRNA-guided slicing of the target;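 further: 1 nM active piRISC with 0.1 nM target library at 33 °C single turnover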
Summary of the method: (§1)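 Cleave-'n-Seq measured uncleaved targets by sequencing after a transcribed, DNA-blocked target RNA library […] was mixed with 1 nM active affinity-purified piRISC holding one synthetic guide, with or without 500 nM GTSF1 partner protein, at 33 °C in HEPES–potassium acetate buffer for 0–8 or 0–960 min. Counts were normalised to depth and to weakly complementary targets, three trials were pooled, and k3 was capped at 0.0001 min^-1. A burst-and-steady-state fit gave the pre-steady-state cleavage rate.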

[2] = test system: EfPiwi piRISC loaded with L1MC piRNA (26 nt); assay: pre-steady-state target cleavage rate (min^-1); auxiliary factor: 500 nM Ephydatia muelleri Gtsf1; guide: L1MC piRNA 5'p-UAACUAAAUACUAUGCAAGCUGUAGG; MIWI and MILI are mouse PIWI proteins and EfPiwi is from a freshwater sponge; tags in brackets are library labels; higher = faster piRNA-guided slicing of the target
Summary of the method: as §1

[3] = auxiliary factor: 500 nM mouse GTSF1

| Sequence | pre-steady-state target cleavage rate [1, 3] | pre-steady-state target cleavage rate [2] | pre-steady-state target cleavage rate ([1]; auxiliary factor: none (no GTSF1)) |
| --- | --- | --- | --- |
| UCCUGCUACAGCUUGCAUAGAAUUUAGUUA | 0.0612 ± 0.014 | 0.00582 ± 0.0022 | – |
| UCCUGCUACAGCUUGCAUAGUAUUUUCAAA | 0.137 ± 0.041 | 0.00277 ± 0.0021 | – |
| UCCUCCUACAGCUUGCAAAGUAUUUUCAAA | 0.0849 ± 0.023 | 0.00286 ± 0.0028 | – |
| UCCUGGUACAGCUUGCAUUGUAUUUUGUUA | 0.0604 ± 0.018 | 0.00266 ± 0.0026 | – |
| UCCUGGAACAGCUUGCAUAGUAUUUAGAUUA | 0.0966 ± 0.023 | 0.00539 ± 0.002 | – |
| UCCUGCUACAGCUUGCAUAGUAAUUACUUA | 0.057 ± 0.017 | 0.0026 ± 0.0026 | – |
| UCCUCCUACAGCUUGCAUAGUAUAUUCAAA | 0.125 ± 0.025 | 0.00316 ± 0.0027 | – |
| UCCUCCUUCAGCUUGCAUAGUAUUUACAAA | 0.13 ± 0.029 | 0.00379 ± 0.0027 | – |
| UCCUCGAUCAGCUUGCAUAGUAUUUAGAAA | 0.115 ± 0.02 | 0.00579 ± 0.0018 | – |
| UCCUCCUACAGCUUGCAAUAGUAUUUAGUUA | 0.0415 ± 0.01 | 0.0427 ± 0.014 | – |
| UCCUCCUACAGCUUGCAUAGUAUUAACUUA | 0.0722 ± 0.018 | 0.00459 ± 0.0029 | – |
| UCCUGGUACAGCUUGCAUAGUAUUUUGUAA | 0.03 ± 0.0099 | 0.00379 ± 0.0027 | – |
| UCCUCCUAGAGCUUGCAUAGUAUUUACAAA | 0.0915 ± 0.027 | 0.00252 ± 0.0019 | – |
| UCCUGGAUCAGCUUGCAUAGUAUUUAGCUUA | 0.149 ± 0.021 | 0.0068 ± 0.0026 | – |
| UCCUCCUACAGCUUGCAUUAGUAUUUAGUUA | 0.0229 ± 0.0088 | 0.00479 ± 0.0038 | – |
| UCCUGCUACAGCAUGCAUAGUAUUUAGAUA | 0.179 ± 0.033 | 0.00378 ± 0.0015 | – |
| UCCUGGUACAGCUAGCAUAGUAUUUAGAAA | 0.0357 ± 0.013 | 0.00319 ± 0.0022 | – |
| UCCUCCUACAGCUUCCAUAGUAUUUACUUA | 0.0137 ± 0.0064 | 0.00277 ± 0.0024 | – |
| UCCUCCUUGAGCUUGCAUAGUAUUUUCAAA | 0.0637 ± 0.016 | 0.00265 ± 0.0021 | – |
| UCCUGCUACAGCUUGCAAAGUAUAUAGUUA | 0.0886 ± 0.016 | 0.00379 ± 0.0026 | – |

| Sequence | pre-steady-state target cleavage rate [1, 3] | pre-steady-state target cleavage rate [2] | pre-steady-state target cleavage rate ([1]; auxiliary factor: none (no GTSF1)) |
| --- | --- | --- | --- |
| UCCUGGAACAGCUUGCAUAGUAUAAAGAAA | 0.0192 ± 0.0088 | 0.00217 ± 0.0021 | – |
| UCCUGGAACAGCUUGCAUAGUAUUUUCAAA | 0.0774 ± 0.018 | 0.00233 ± 0.0023 | – |
| UCCUGGAACAGCUUGCAUACUAUUAAGUUA | 0.0333 ± 0.012 | 0.00246 ± 0.0024 | – |
| UCCUGCUACUGCUUGCAUAGUAUUUACAAA | 0.0206 ± 0.0071 | 0.00262 ± 0.0024 | – |
| UCCUCCUACAGCUUGCAUAGUAUUAGUUA | 0.273 ± 0.024 | 0.00402 ± 0.0027 | – |
| UCCUGGAACAGCUUGCAUAGAAUUUAGUAA | 0.0627 ± 0.014 | 0.00292 ± 0.002 | – |
| UCCUGGUACAGCUUGCAUAGAAUUUAGUUA | 0.229 ± 0.08 | 0.00314 ± 0.0023 | – |
| UCCUGGAACAGCUUGCAUAAUAUUUAGUUA | 0.298 ± 0.028 | 0.00487 ± 0.0024 | – |
| UCCUGGAUGUGCUUGCAUAGUAUUUAUUA | 0.00911 ± 0.0051 | 0.00271 ± 0.0022 | – |
| UCCUGGAUCAGCUUGCAUUGUAUUUAGUAA | 0.144 ± 0.014 | 0.00441 ± 0.0018 | – |
| UCCUGCUACAGCUUGCAUAGAAUUAAGUUA | 0.048 ± 0.012 | 0.00288 ± 0.0022 | – |
| UCCUGGAACACCUUGCAUACUAUUUAGUUA | 0.0449 ± 0.0096 | 0.00273 ± 0.002 | – |
| UCCUGCUAAAGCUUGCAUAGUAUUUAGUUA | 0.177 ± 0.035 | 0.00411 ± 0.0014 | – |
| UCCUGGAUGUCGAACCAUAGUAUUUACAAA [g5:g15:cont:t1A] | < 0.0001 | < 0.0001 | – |
| UCCUGGAUGAGCUUGCAUAGUAAAUAGUUA | 0.114 ± 0.015 | 0.00329 ± 0.0025 | – |
| UCCUCCUACAGCUUGCAUAGGUAUUUAGUUA | – | 0.0036 ± 0.0026 | 0.00373 ± 0.0024 |
| UCCUGCUACAGCUAGCAUAGUAUUUAGUAA | 0.212 ± 0.019 | 0.00623 ± 0.002 | – |
| UCCUGGUUCAGCUUGCAUAGUAUUUAGAAA | 0.114 ± 0.022 | 0.00471 ± 0.003 | – |
| UCCUGGUACAGCUUGCAUAGUAUAUAGUAA | 0.173 ± 0.034 | 0.00335 ± 0.0022 | – |
| UCCUCCUAGUGCUUGCAUAGUAUUUAGUAA | 0.114 ± 0.019 | 0.00468 ± 0.002 | – |

| Sequence | pre-steady-state target cleavage rate [1, 3] | pre-steady-state target cleavage rate [2] | pre-steady-state target cleavage rate ([1]; auxiliary factor: none (no GTSF1)) |
| --- | --- | --- | --- |
| UCCUCCUACAGCUUGCAAAGUAUUUUGUUA | 0.0808 ± 0.011 | 0.00453 ± 0.0028 | – |
| UCCUGGAUCAGCUUGCAUAGUAAUUUGUUA | 0.114 ± 0.025 | 0.00366 ± 0.002 | – |
| UCCUGGAUCUGCUUGCAUAGUAUUUAGAUA | 0.0934 ± 0.016 | 0.00401 ± 0.0022 | – |
| UCCUGGAUCAGCUUGCAUAGUAUUUAUUA | 0.044 ± 0.011 | 0.0033 ± 0.0024 | – |
| UCCUGCUACAGCUUGCAAACUAUUUAGUUA | 0.048 ± 0.012 | 0.00535 ± 0.002 | – |
| UCCUGCUACAGCUUGCAUAGUAUUUACAUA | 0.157 ± 0.041 | 0.0023 ± 0.0023 | – |
| UCCUGGAACAGCAUGCAUAGUAUUUAGAUA | 0.188 ± 0.022 | 0.00441 ± 0.0022 | – |
| UCCUCCUAGUGCUUGCAUAGUAUUUACAAA | 0.0188 ± 0.0067 | 0.00293 ± 0.0029 | – |
| UCCUGCUUCAGCUUGCAUAGUAUUUAGAAA | 0.195 ± 0.037 | 0.00434 ± 0.0021 | – |
| UCCUGGUACAGCUUGCAUAGUAUUGAGUUA | 0.155 ± 0.032 | 0.00418 ± 0.0024 | – |
| UCCUGGAUCAGCUUGCAUAGUAUUUUCAAA | 0.0677 ± 0.013 | 0.00307 ± 0.0027 | – |
| UCCUCCUACAGCUACGAUAGUAUUUAGUUA | 0.232 ± 0.015 | 0.00503 ± 0.0031 | – |
| UCCUGGUUGUGCUUGCAUAGUAUUUAGAAA | 0.0381 ± 0.013 | 0.00415 ± 0.0022 | – |
| UCCUCCUACAGCUUGCAUAGUAUUUUCAAA | 0.232 ± 0.044 | 0.00383 ± 0.0027 | – |
| UCCUGGAACAGCUUGCAUAGUAUUUUGAAA | 0.0888 ± 0.027 | 0.00294 ± 0.0022 | – |
| UCCUGGAUGAGCUUGCAUAGUAUUUAAUUA | 0.0516 ± 0.014 | 0.00294 ± 0.0025 | – |
| UCCUCCUACAGCUUGCAUAGUAUAUACAAA | 0.0968 ± 0.025 | 0.00313 ± 0.003 | – |
| UCCUGCUACUGCUUGCAUAGUAUAUAGUUA | 0.121 ± 0.018 | 0.00619 ± 0.0031 | – |
| UCCUGGAUGAGCUUGCAUAGUAUUAAGAUA | 0.00532 ± 0.0045 | 0.00505 ± 0.003 | – |
| UCCUGGUACAGCUUGCAUACUAUUUAGAAA | 0.0227 ± 0.011 | 0.00236 ± 0.0018 | – |
